In all, about 290,000 compounds went through this assay and about 11,000 (3.8%) were called active. For the sample, actives were picked, then their nearest neighbours and some compounds at random. A number with no mark means an inactive call.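 Rule for the calls: active = mean replicate inhibition above about 79%, with every replicate also reaching it (limit read from the data); inconclusive = only one of the two criteria met; inactive = mean below limit and not every replicate reaching it.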
molecular target: FAD-linked sulfhydryl oxidase ALR (Homo sapiens) (UniProt P55789); assay: inhibitors of human ALR sulfhydryl oxidase, primary screen, biochemical, H2O2 detection, HRP-luminol luminescence, single point (AID 485317); conditions: purified ALR, DTT oxidation, active compounds read high, concentration not given here
Sequence (P55789 whole entry, looked up): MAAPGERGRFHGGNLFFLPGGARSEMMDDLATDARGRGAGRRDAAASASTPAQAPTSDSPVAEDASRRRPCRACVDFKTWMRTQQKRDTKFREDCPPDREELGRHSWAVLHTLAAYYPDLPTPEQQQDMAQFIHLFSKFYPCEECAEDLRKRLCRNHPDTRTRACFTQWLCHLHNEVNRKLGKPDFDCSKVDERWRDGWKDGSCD

Row | Compound | inhibition
1 | COc1cc(OC)cc(-c2c(-c3ccc(F)cc3)c3cc(-c4ccc5cc[nH]c5c4)ccc3n2C)c1 | 0.122%
2 | Cc1ccc(Cl)cc1NC(=O)C1CCCN(c2cnccn2)C1 (stereo not given) | -6.26%
3 | CCc1nnc(NS(=O)(=O)c2ccc(NC(=S)NC(=O)c3cccs3)cc2)s1 | 63.2%
4 | NC(=O)Nc1ccc(C(=O)OCC(=O)NC2CCCc3ccccc32)cc1 (stereo not given) | -2.38%
5 | O=C(N[C@@H]1C/C=C\C[C@@H](CC(=O)N(CCO)Cc2ccccc2)C(=O)N[C@H](Cc2ccccc2)COC1=O)OCC1c2ccccc2-c2ccccc21 | 5.13%
6 | CNC[C@@H]1Oc2c(NS(C)(=O)=O)cccc2C(=O)N([C@@H](C)CO)C[C@H]1C | 6.23%
7 | O=C(NCc1cccs1)c1ccc(CS(=O)Cc2ccccc2Cl)o1 (stereo not given) | 21.5%
8 | O=C(NN=Cc1ccc(N2CCOCC2)cc1)c1cc2ccccc2cc1O | 11.6%
9 | CC(=O)N1CCc2c(sc(NC(=O)CCS(=O)(=O)c3ccc(C)cc3)c2C(N)=O)C1 | -33.3%
10 | CC1CC(=S)Nc2ccccc2N1Cc1ccccc1 (stereo not given) | 99% (active)
11 | O=[N+]([O-])c1ccc(N2CCN(CC(O)COc3ccccc3)CC2)cc1 (stereo not given) | 6.12%
12 | CN1C(=O)c2ccc(NC(=O)c3c(F)c(F)c(F)c(F)c3F)cc2C1=O | -3.79%
13 | Cn1c(SCC(=O)Nc2nccs2)nnc1-c1cccnc1 | 2.9%
14 | COc1ccc(S(=O)(=O)N2CCOC23CCN(S(=O)(=O)c2ccc([N+](=O)[O-])cc2)CC3)cc1 | 0.209%
15 | O=C(/C=C/c1ccc(Cl)cc1Cl)NCc1ccco1 | -6.98%
16 | Cc1ccc(S(=O)(=O)N2CCN(C(=O)Cn3c(=O)cnc4ccccc43)CC2)c(C)c1 | -23.6%
17 | COc1cc2c(cc1OC)C(C(=O)Nc1cc(C)c(OC)c(C)c1)CC(=O)N2 (stereo not given) | -6.22%
18 | CCn1c(Cc2ccccc2)nnc1SCC(=O)Nc1ccccc1 | -28.7%
19 | CCOc1ccc(-n2c(SCC(=O)Nc3ccc(OC)cc3)nc3sc4c(c3c2=O)CCN(C)C4)cc1 | 98.6% (active)
20 | O=C(/C=C(O)/C=C/c1ccc(O)cc1)/C=C/c1ccc(O)cc1 | -0.191%
21 | O=C(CNC(=O)c1n[nH]c2ccccc12)Nc1cc(Cl)ccc1Cl | -1.04%
22 | COc1cc(/C=N/NC(=O)c2ccoc2C)ccc1OCCN1CCCCC1 | -5.33%
23 | CCOc1cc(/C=C/C(=O)OCC(=O)NCCN2C(=O)CSC2=O)ccc1OCC(C)C | 2.31%

Row | Compound | inhibition
24 | Cc1c(C(=O)N2CCCc3ccccc32)oc2ccccc12 | 1.77%
25 | CC1=NN(C(=O)c2ccccc2Br)C(O)(c2cccnc2)C1 (stereo not given) | -2.8%
26 | Cc1c(NC(=O)CN(C)CC(=O)Nc2ccc(F)c(F)c2F)c(=O)n(-c2ccccc2)n1C | -2.04%
27 | CCSC1=NCCN1S(=O)(=O)c1ccc(F)cc1 | -3.09%
28 | O=C(N/N=C/c1cc(Br)c(O)c([N+](=O)[O-])c1)C(O)(c1ccccc1)c1ccccc1 | 14%
29 | CN(CC(=O)NCCc1ccc(S(N)(=O)=O)cc1)CC(=O)Nc1ccc(Cl)cc1 | -9.18%
30 | Cc1ccsc1C(=O)N[C@@H](C)c1nnc2ccccn12 | -3.18%
31 | O=C(c1ccc(F)c(S(=O)(=O)N2CCOCC2)c1)N(CCc1ccccc1)Cc1ccccc1 | -7.64%
32 | COc1ccc(N2CCN(S(=O)(=O)c3ccc4c(c3)N(C(C)=O)CCO4)CC2)cc1 | 89.8% (active)
33 | CC(C#N)OC(=O)c1cccnc1SCC(=O)Nc1ccc2c(c1)OCO2 (stereo not given) | -10.2%
34 | CCCc1nc2ccccc2c(=O)n1NC(=O)c1c(O)c2ccccc2[nH]c1=O | -6.61%
35 | Cc1ccc(S(=O)(=O)Nc2ccc(F)c(S(=O)(=O)N3CCOCC3)c2)cc1 | -9.01%
36 | Cc1nonc1C(=O)N/N=C/c1ccc(O)cc1 | 99.2% (active)
37 | COc1ccccc1C(CNC(=O)c1cccc(S(=O)(=O)Nc2ccc(F)cc2)c1)N(C)C (stereo not given) | -11.3%
38 | COc1ccccc1C(=O)NCCC(=O)NN1C(=O)NC2(CCCCC2)C1=O | -0.581%
39 | Cc1nnsc1C(=O)Nc1cccc(Cl)c1C | -1.48%
40 | CCOC(=O)N1CCN(C(=O)c2ccc(S(=O)(=O)c3ccc(C)cc3)c(NC(C)=O)c2)CC1 | 4.26%
41 | CCCCn1c(N)c(N(CC(C)C)C(=O)CSc2ccc([N+](=O)[O-])cc2)c(=O)[nH]c1=O | -3.66%
42 | Cc1cccc(NC(=O)CN2C(=O)c3ccccc3C2=O)c1C | 2.16%
43 | COc1cccc(NC(=O)NCc2ccc(F)cc2)c1 | -2.14%
44 | O=C(COc1ccc2c3c(c(=O)oc2c1)CCCC3)NCC(O)c1ccccc1 (stereo not given) | -0.0443%
45 | CCCC[C@@H]1CN=C(N)N1CCc1cc(C(F)(F)F)cc(C(F)(F)F)c1 | -42.9%
46 | C#CCOc1ccc(/C=C2/C(=O)NN(c3ccccc3)C2=O)cc1OC | 66.4%

Row | Compound | inhibition
47 | CN(C)c1ccc(-n2cccc2/C=C2/SC(=Nc3ccc(F)cc3)NC2=O)cc1 | -13.8%
48 | COc1ccc(NC(=O)COC(=O)c2n[nH]c3ccccc23)c(OC)c1 | -2.04%
49 | Cc1cccc(NC(=O)CSc2nc3c(c(=O)[nH]2)CCCC3)c1C | -5.33%
50 | Cc1ccc2nc(NC(=O)C3CSC4(C)CCC(=O)N34)sc2c1 (stereo not given) | -0.552%
51 | COc1cc(SC#N)ccc1N=Cc1c(C)[nH]n(-c2ccc(C)cc2)c1=O | 99.6% (active)
52 | CCc1nnc(NC(=O)CSc2nc3c(c(=O)n2-c2ccccc2OC)SCC3)s1 | 1.36%
53 | O=C(/C=C/c1ccc([N+](=O)[O-])cc1)NCCSCc1ccco1 | 98.4% (active)
54 | Cc1cccc(C)c1Nc1nnc(SCC(=O)Nc2sccc2C#N)s1 | 14.7%
55 | CCOc1cc2[nH]c(=S)n(Cc3ccc(C(=O)N4CCN(C)CC4)cc3)c(=O)c2cc1OCC | -0.332%
56 | CN(c1ccc(O)cc1)c1nc(-c2cccnc2)cs1 | 95.1% (active)
57 | CC1CC1C(=O)OCC(=O)Nc1cccc(F)c1 (stereo not given) | -3.36%
58 | OCC(O)CN(c1ccccc1)c1ccccc1 (stereo not given) | 99% (active)
59 | COCCNC(=O)CCCN1C(=O)c2ccccc2Sc2ncccc21 | -3.3%
60 | COc1ccccc1C(CNC(=O)c1ccc(C)c(S(=O)(=O)N2CCCCC2)c1)N(C)C (stereo not given) | -5.4%
61 | COc1cc(/C=N/O)cc(Br)c1OCc1cccc(Cl)c1 | -0.717%
62 | Clc1ccc(CN2CCN(/N=C/c3cccnc3)CC2)cc1 | 14.2%
63 | O=C(NCC(=O)N1CCCC(C(F)(F)F)C1)c1ccccc1F (stereo not given) | -7.32%
64 | O=S(=O)(Nc1ncnc2sccc12)c1cccc(F)c1 | 8.21%
65 | CN(C)c1ccc(/C=N/NC(=O)c2ccc(Cn3cc(Br)cn3)o2)cc1 | 98.5% (active)
66 | COc1ccc(-c2nc(CS(=O)CC(=O)NCc3cccnc3)c(C)o2)cc1OC (stereo not given) | 99.2% (active)
67 | N#Cc1c(-c2ccc(F)cc2)nc(-c2ccccc2)[nH]c1=O | 47.4%
68 | Oc1cc2c(cc1O)CN(C(=S)NCCc1ccc(Cl)cc1)CCC2 | 97.9% (active)
69 | O=C(N/C(=C\c1ccc(F)cc1)C(=O)N1CCCCCC1)c1ccccc1 | 39.9%

Row | Compound | inhibition
70 | C=CCn1c(=S)[nH]c2scc(-c3ccco3)c2c1=O | 98.3% (active)
71 | CCc1nnc(NS(=O)(=O)c2ccc(NC(=O)c3cccc(OC(F)(F)C(F)F)c3)cc2)s1 | 88.3% (active)
72 | CC(C)(C)Cc1nnc(NC(=O)c2cc(-c3ccccc3)nc3ccccc23)s1 | 3.63%
73 | CC1CCN(c2c(NCc3ccc(C(=O)NCc4ccccc4)cc3)c(=O)c2=O)CC1 | 6.63%
74 | CCCC(=O)NC(C)C(c1cccs1)N1CCN(c2ccccc2)CC1 (stereo not given) | 97.6% (active)
75 | COc1ccc(NC2CCCN(C(=O)c3ccncc3)C2)cc1 (stereo not given) | 95.8% (active)
76 | COCCNc1nnc(SCC(=O)NNC(=O)c2ccco2)s1 | -2.35%
77 | NC(=O)c1c(NC(=O)CSc2nc(N)cc(=O)[nH]2)sc2c1CCCC2 | 36%
78 | COc1ccc(C(=O)OC(C)C(=O)NC2CCCC2)cc1S(=O)(=O)N1CCOCC1 (stereo not given) | 0.414%
79 | CCOC(=O)c1c(NC(=S)Nc2ccccc2C)sc2c1CCC2 | -0.578%
80 | COc1ccc(C(CNC(=O)c2ccc(NS(=O)(=O)c3ccc(F)c(C)c3)cc2)N(C)C)cc1 (stereo not given) | -5.64%
81 | COc1ccc(C(=O)NC(=S)Nc2ccc(N3CCCC3)cc2)cc1OC | 2.05%
82 | Cc1ccc(NC(=O)CS(=O)CC(=O)N(c2ccccc2)C(C)C(=O)NC2CCCC2)cc1 (stereo not given) | -4.87%
83 | CC(=O)Nc1cccc(-c2csc(Nc3cccc(C)n3)n2)c1 | -4.7%
84 | COc1cccc(N2CC(NS(=O)(=O)c3ccc(Cl)cc3)CC2=O)c1 (stereo not given) | -2.83%
85 | COc1ccc(NC(=O)CCN2CCCC2)c(OC)c1 | -4.61%
86 | O=C(NNC(=O)c1ccc(Cl)nc1)c1ccc(Br)cc1 | -1.29%
87 | CC(OC(=O)CN1C(=O)c2ccccc2C1=O)C(=O)c1ccccc1 (stereo not given) | 4.65%
88 | CCn1c(SCC(=O)Nc2ccc(S(=O)(=O)Nc3onc(C)c3C)cc2)nnc1-c1ccccc1 | 53.3%
89 | COc1cc(OC)nc(NC(=O)CCl)n1 | 6.07%
90 | O=C(CN1CCN(c2ccc(O)cc2)CC1)Nc1cc(S(=O)(=O)N2CCOCC2)ccc1Cl | 94.9% (active)

— PubChem BioAssay AID485317 (Broad Institute, 2010)
